# Pf Dd2 inh: inhibitors of Plasmodium falciparum Dd2 growth | P. falciparum Dd2 growth, SYBR Green, 72 h | 4.3% of 120,000 active | Potency, µM (series often up to 28.9 µM), without a hit: at the top dose activity, negative = inhibition, hits mostly inhibitors; active = well fitted inhibition curve with a large enough effect;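 note: plate controls were DMSO vehicle for no effect and reference drug for full effect; nearly all actives have a fitted effect of over 65% in size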
#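 Readout: SYBR Green fluorescence, 485 nm excitation, 535 nm emission, after ~16 h lysis at 37C. Before that, Dd2-infected red cells (2.5% hematocrit) grew 72 h with compound, 29 uM top final concentration.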
# * = called active by the depositor; i = inactive; ! = not confirmed by another sample; [ ] = dose if it differs, or a comment. This excerpt belongs to a sample that is enriched for hits. Potency is the fitted concentration of half-maximal effect.
SMILES,Pf Dd2 inh
O=Cc1cccc(N2CCN(C(=O)N3CCOCC3)CC2=O)c1,12.1%
COCC(=O)N(C)C1CCCc2ccccc21 (stereo not given),-22.6%[44.1 µM]
C[S+](=O)([O-])N1CC2(CCCCN2Cc2ccc(Cl)cc2)Cc2ccccc21 (stereo not given),-26.9%
Cc1ccc(CC(=O)N[C@@H]2CN(c3ccncn3)C[C@H]2CN(C)C)cc1,7.0%
O=C(c1ccco1)N1CCC2(CC1)CC(N(Cc1ccc(F)cc1)C1CC1)CCO2 (stereo not given),2.82µM*
Cc1cc(S(=O)(=O)N2CCCC(Cn3c(C)nc4cccnc43)C2)ccc1Cl (stereo not given),-27.7%
Cc1cc(CN2C[C@@H](CO)[C@H](NC(=O)c3ccccc3)C2)n(C)n1,35.2%
Cc1nc([C@@H]2CN(S(=O)(=O)c3ccc4c(c3)CCC4)C[C@H]2C(N)=O)n[nH]1,-14.9%
COCCCN1CC2(CCN(C(=O)c3ccccc3N(C)C)CC2)CC1=O,-4.4%
COc1ccc(OC)c(C2CCN(C(=O)c3cc4ccccc4[nH]c3=O)C2)c1 (stereo not given),-19.6%
CCCC1(CO)CCCN(Cc2cn3ccc(C)cc3n2)C1 (stereo not given),10µM*
CCc1csc(CNC(=O)c2ccc(N3CC[C@H](O)C3)nc2)n1,-6.3%
Cc1ccc(C(=O)N2C(C(=O)N3CCCC3)COC23CCN(C(=O)c2ccc(F)cc2)CC3)cc1 (stereo not given),-15.6%
Cc1ccc(-c2cc(O)c3c(c2)CNCCO3)cc1,i
Cc1ccc(NC(=O)c2oc3ccc(S(=O)(=O)N4CCCCCC4)cc3c2C)cc1Cl,21.5%
CCC(=O)Nc1ccccc1-c1nc2ccccc2n(C(C)C(=O)Nc2ccc(OC)cc2)c1=O (stereo not given),10µM*
CCOc1ccc(S(=O)(=O)c2c(C(=O)c3ccc(C)c(C)c3)cnc3ccccc23)cc1,7.94µM*
OCC1(Cc2ccc(Cl)cc2)CCNCC1,-19.2%
CCC(C)(C)C(=O)N1CCn2c(nnc2[C@@H]2C[C@@H](O)CN2Cc2ccccc2)C1,i
COCCNC(=O)c1nc2c(o1)CCN(Cc1ccc(OC)cc1)CC2,-15.9%[44.1 µM]
O=C([C@H]1C[C@H](Oc2ccccc2)CN1C(=O)Cc1ccccc1F)N1CCOCC1,-19.4%
CCc1cccc(-n2nnnc2N2CCN(C(=O)Nc3ccc(C)c(Br)c3)CC2)c1,-16.7%
Cc1ccc(CCNC(=O)c2ccc(Nc3nc4ccccc4n4nnnc34)cc2)cc1,-1.1%
CN(C)C(=O)c1ccc(OC2CCN(C(=O)c3ccco3)CC2)nc1,-11.9%
COC(=O)C1CCN([C@H]2[C@@H]3OC[C@@H](O3)[C@@H](NC(=O)Nc3cccc(OC)c3)[C@@H]2O)CC1,5.8%
SMILES,Pf Dd2 inh
COc1cc(OC)cc(C(=O)N2CCCN(C)c3ccccc32)c1,-14.2%
CC(C)(C)C(=O)N1CCC(OC2CCN(Cc3ccccc3)CC2)CC1,-1.0%
COc1ccc(CC(=O)N2CC3CC(C2)[C@H]2CCCC(=O)N2C3)cc1Cl (stereo not given in full),5.3%
CS(=O)(=O)N1Cc2ccccc2CC2(CCCN2Cc2cccnc2)C1 (stereo not given),-7.7%
CCCN1CCN(C(=O)c2cc(-c3ccc(F)cc3)cn2CC)CC1,-20.4%
O=C1c2[nH]nc(-c3ccccc3O)c2C(c2cccc(Br)c2)N1Cc1ccncc1 (stereo not given),-4.4%
COc1ccccc1-c1cc2nc(C)c(CCC(=O)NCCc3ccc(SC)cc3)c(C)n2n1,12.6µM*
CN(Cc1cn(-c2ccccc2)nn1)Cc1noc2c1CCCC2,3.0%
c1cnc2nc(-c3c[nH]c4ncccc34)[nH]c2c1,25.1µM*!
CCOC(=O)c1c(NC(=O)c2ccccc2C)sc2c1CCCC2,1.6%
O=C1c2cc(N3CCOCC3)nc(-c3ccc(F)cc3)c2CN1Cc1ccccc1,-11.6%[44.1 µM]
CCN1CC2(CCN(C(=O)c3cnc4c(O)cccn4c3=O)CC2)OC1=O,-10.5%
CCCCCCNC(=O)Cc1csc2nc(C)c(-c3cc(C)n(-c4cccc(C)c4)n3)c(=O)n12,2µM*
CCOc1ccccc1NC(=O)Nc1ccc2nc(N3CCN(C)CC3)cc(C)c2c1,0.447µM*
C[C@]1(CO)[C@H]2Cc3sc(NC(=O)c4ccc(F)cc4)nc3[C@@H](CC(=O)N3CCCCC3)[C@]2(C)CC[C@H]1O,i
Cc1nnc2n1CCC(N(C)C(=O)CCc1ccccc1)CC2 (stereo not given),5.5%
CCOc1cccc(C(=O)N2CCC(c3nc4ccccc4s3)CC2)c1,87.0%
COCCN1C[C@H]2CN(Cc3ccc(C(=O)O)cc3)CCN2C1=O,-23.3%[44.1 µM]
O=C(Nc1cccc(C(F)(F)F)c1)Nc1ccc2snnc2c1,1.12µM*
Cc1cccc(-c2ccc3c(c2)C(=O)N2CC[C@H](NC(=O)NC(C)C)C[C@H]2C(=O)N3)c1C,-4.5%[44.1 µM]
O=C(NCCO)C1CC(=O)N(c2n[nH]c3ccccc23)C1 (stereo not given),1.9%
O=C(c1ccccc1)N1CC2(C1)C(=O)Nc1ccccc12,26.8%[44.1 µM]
COc1ccc(-c2ccccc2NC(=O)C2CCCN(Cc3cnc(SC)nc3)C2)cc1 (stereo not given),-25.4%
COc1cc2c(cc1OC)C(CNC(=O)C1CCCC1)N(C(=O)NC(C)C)CC2 (stereo not given),i

# From PubChem BioAssay
